# Experimental data taken from PubChem BioAssay AID1508600 (Functional Genomics Laboratory (NCATS/FGL), 2020).
# Among all 53,000 sequences or so, about 3,700 (7%) were called active.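 How the source made its calls: active means gene knockdowns whose robust z-score for IL-1 alpha signal is at least 2 or at most -2, so actives lie on both sides; inactive means the rest.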 The entries come from a sample that favours actives as a whole.
# Assay: Components of the Cytosolic LPS Sensing Pathway: Gene Identification via Genome-wide siRNA Screen;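 further: robust z of the log signal after scaling to non-targeting control siRNA wells of the plate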
# Conditions: RAW264.7 macrophages, IL-1a HTRF, actives lie on both sides, screened at 100 nM (by protocol), cells primed 5 h with Pam3CSK4 first
# Summary of the method: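 Three distinct siRNAs per gene were tested singly at 100 nM in RAW264.7 macrophages. Following Pam3CSK4 priming and 24 hour LipidA transfection, IL-1a secretion was read by HTRF.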
row,Sequence,z-score
1,GCUCUCUAUAGGAUAAUGGTT against Vwa5b2,-1.86 (inactive)
2,GGAGAAAGAGAUUCCUAUUTT against Triap1,-0.818 (inactive)
3,GGAAACCGAAUUCCAAGGGTT against Ddx25,1.78 (inactive)
4,GGCAAUUCAUUGCAUGUUATT against Cdc42ep3,-0.177 (inactive)
5,GGUGCUGCUAGUGAACAAGTT against E2f4,5.64 (active)
6,GGAGCUCUUUUUGAACACUTT against Sgcg,0.946 (inactive)
7,GCUUGUGCCGGAUAAAGGUTT against Gng3,-0.748 (inactive)
8,GGUUUUAAUUUCAACUGUCTT against Tpp1,-0.468 (inactive)
9,CGACCCUACAGAGGACAUUTT against Pik3r6,0.135 (inactive)
10,GGAAUUCACAUUUGACUGUTT against Irx3os,0.31 (inactive)
11,CGAGCUCAGGCCUAUUAAATT against Cdh12,3.39 (active)
12,GGUAAUGAUCCAUUCACCATT against Ly75,-1.47 (inactive)
13,CCCAACUGACAUCUUCCUATT against Gzmb,2.86 (active)
14,GGCUAUGCUGCCUACUACUTT against Bmp7,-2.63 (active)
15,CGGAAUGAUCACGACCGAUTT against Nsrp1,0.133 (inactive)
16,GGACUGAUGGAUCCUUCCATT against Krtcap3,-2.12 (active)
17,GGCAUCCAUCAACAACAGGTT against Ahsa1,-0.925 (inactive)
18,GGAACUCACGCACAUAUUUTT against Net1,-0.483 (inactive)
19,GGCUUAUACGCUCCAUAUUTT against Gykl1,-0.214 (inactive)
20,GGCAGUCAACAAAGAAGACTT against Metap1d,-0.711 (inactive)
21,CCAGCAGUAAACUGGAAAUTT against Arhgap25,-1.53 (inactive)
22,GGACUAUGCUGUCCAGAUCTT against Ntn1,-0.432 (inactive)

row,Sequence,z-score
1,GGAUGAACCACCAUAUGUGTT against Olfr1188,4.69 (active)
2,GGUGAGAGGAAGGAAGAGATT against Pcsk7,2.54 (active)
3,GCGCAGAGAUUACCUUAAGTT against Gtf3a,-0.543 (inactive)
4,GCCAACAGUAACGGUAUUGTT against Patz1,-2.04 (active)
5,GGCACCAUCUACGACUAUGTT against Gpx5,-0.649 (inactive)
6,GGGUGACAACCAAAGACUGTT against Mill1,0.174 (inactive)
7,CCGUGAUCCCUUUUCACCATT against 6030445D17Rik,-2.26 (active)
8,GCCUAGACCUAAGCAUAGCTT against Prpmp5,0.228 (inactive)
9,GGUUAUAUGCAGAGGAACUTT against Arid1a,-0.436 (inactive)
10,GGACAAGAUUCUAAACUGCTT against Wdr37,1.03 (inactive)
11,GGUAGUGAAAAUGAAGAGUTT against Gtf2h1,0.892 (inactive)
12,AGCUGACUGUAAAAAAACCTT against Fuom,0.19 (inactive)
13,GGACAAAACUAAACAGCAATT against Smarcal1,-0.662 (inactive)
14,CCUGCUUUGUAUCUCCUCCTT against Csprs,0.184 (inactive)
15,GCAGGUGCCUUCAAAAACCTT against Pm20d2,-0.926 (inactive)
16,GCAACUUUAUAGCAGAAUCTT against Apbb3,-0.874 (inactive)
17,CGACCUACUUGGGAUGAUGTT against Pea15b,0.683 (inactive)
18,GCCAUAACCUACAUUGUCATT against Loxhd1,-2.86 (active)
19,GCAAGAUUUAUCCCAGUCGTT against Rnf2,-1.83 (inactive)
20,GGCUAUCUUUUCAGCUUUATT against Sox30,0.212 (inactive)
21,CCUGUAUACUAUCACUUGUTT against Casp8,0.103 (inactive)
22,CGGAAGAAGUUAUUUAGAATT against 1700006J14Rik,0.87 (inactive)

row,Sequence,z-score
1,GCUUGUCUCACACAGCUCUTT against Olfr401,-3.11 (active)
2,GCUGCUAAUAUCAAUAACGTT against Prf1,-0.809 (inactive)
3,GGAAUUGAGACCCAAUAUUTT against Cnot7,-0.353 (inactive)
4,GGUUGGAUUCCUGAUAUUATT against Moxd2,-0.22 (inactive)
5,GGAUUGGUUUAGUCAAUAATT against Psmc4,-2.03 (active)
6,GGAUCAUGUCAUCACAAAATT against Fzd3,-0.319 (inactive)
7,GGCCUUUGAUGACUUCAUCTT against Cacna1h,0.904 (inactive)
8,GGCAAUCAGCAUACCAACUTT against Thbs2,-1.87 (inactive)
9,GGCCGUACUAGAUUUUCUUTT against Olfr695,1.35 (inactive)
10,CCUGAUGUAACUAUAAACATT against Adam32,-0.107 (inactive)
11,GCAAGUACGCUGCUCUGUCTT against Eif4b,0.397 (inactive)
12,GGUGCUAGGAAUGAACGGGTT against Ripply1,0.478 (inactive)
13,GGGCAGAGGCAUUUCUGUATT against Psg23,1.76 (inactive)
14,GGAUAAACAGCUGAAGGUGTT against Ccs,0.762 (inactive)
15,CCGAGAACCUUAAACUCCCTT against Sowahc,0.161 (inactive)
16,GCACUUGACAAGCAACAGUTT against Jup,-2.3 (active)
17,GUCAUCACAAGUCAAGAAGTT against Prol1,-1.25 (inactive)
18,CGGAUAUGAGAUGAGAAUGTT against Morn4,-2.4 (active)
19,CGAAUACCUGAAGUGCAAATT against Art3,0.454 (inactive)
20,GCCAGCAUAAAUAUACUUUTT against Apol10a,-0.0597 (inactive)
21,CCUAAAGACGUGCAAUAUGTT against Zfp287,0.526 (inactive)
22,GCAACACGGCGGAAUAAAGTT against Washc1,-0.336 (inactive)
